{
  "source": "the supplement of paper PMC12632987",
  "binders": {"B1": {"name": "LC3A_3_1549 (protein)", "chain": "MEELLEETLKRLKEAGASEEVIEAVRKALQALIDRGYEEALKEFAREVEELIGLPDEILLDFAEEVLRAIEEEDLNEEELIERIKEIATIAKNEGEIIEL"}, "B2": {"name": "LC3A_28_855 (protein)", "chain": "SETRKSIEEAREELEKAREAKEPAVITVTVTSDVTEEEVEEVIELIKEAAEASKEVPDLTLIIDFEGEIDPEHLNRITDAADEAIKKNPKLNVIFALDEE"}, "B3": {"name": "LC3A_147_414 (protein)", "chain": "TVVEIDILVKSKEAVEKIKERMKEIVKELKAKGYKVKLEIKVEEVEPGVYLVDITIEIEAETKEDAEAAANFVLDKIDEMEEELKDEILGSLISVEIEEK"}, "B4": {"name": "LC3A_127_214 (protein)", "chain": "EKEKLIKELLELIRKAQELLAKPDYDLEEIRKLLEEAIKVAKELLKLDERFKPVLEDLESALKLVDQMENLSPAEQEEARERVSMLLDGAEIELLSLELK"}, "B5": {"name": "LC3A_147_517 (protein)", "chain": "YLVEVEIDMLLKNSKELAEEIAKEIEERLKEKGYKVEVELEFEEDEDGTIFADITIKVEAETLEEAKEVANEILDIIDELLEKNKDKILGALISVSITKK"}, "B6": {"name": "LC3A_147_516 (protein)", "chain": "YKVTVEIDLLLKNSKELAEEMAEEIKEYLESKGYEVEVELEFEEDEDGTIFAKITITVKAETKEEAEKVANEVLEKIDELLEKYKDKILGALISVSIEEE"}, "B7": {"name": "LC3A_132_295 (protein)", "chain": "MEEKAEKYLKELKALIAAAKANIDDDAKVTALLKEIEAKIEEAEKELTPEEVAKVFEEVADELWALSQVFDAAGKEQLALEADGLAIEAASLALRAKEKI"}, "B8": {"name": "LC3A_45_1925 (protein)", "chain": "MWEATLDVLVPRELAEKAYATAKELMAELEAEHGPDLRVDWATLDESYAASKDEEDVYLEIRIYHPDEQVALDAADRLEDELNAALGGKASSIISLKKLP"}},
  "note": "The full ranking holds about 2,300 sequences; the median of “median log2 fold change of GCK-ALFA target abundance (FLAG IP / Myc IP barcode read proportion)” is about 0.095, and the lowest 2% start at about -0.47. The sample holds the lowest values, similar sequences and a random draw of the others, so the mix is not that of the screen.",
  "data": [
    {"molecular_target": "MAP1LC3A, Q9H492", "experiment": "median log2 fold change of GCK-ALFA target abundance (FLAG IP / Myc IP barcode read proportion) (log2 ratio); each designed protein is fused to an ALFA-tag nanobody in HEK293 cells to bring the named protein to FLAG-tagged glucokinase (GCK); Myc marks an untargeted standard; higher = target protein stabilised (more abundant)", "conditions": "target protein: 3xFLAG-MCP-GCK-ALFA reporter; HEK293 landing pad (RPLP)", "method": "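LABEL-seq trans screen in HEK293 landing-pad cells. Each de novo designed 100-aa effector handle, binding the indicated effector (E3 ligase, DUB or autophagy protein), is fused to a constant NbALFA target handle and induced with 2 ug/mL doxycycline. A FLAG-MCP-GCK-ALFA target and a Myc-MCP standard reporter were transfected, and after 48 h circRNA barcodes were recovered by anti-FLAG and anti-Myc IP and sequenced. The value is the median across barcodes (at least 3 per design) of log2(FLAG/Myc read-proportion ratio), with the two transfection replicates pooled. Negative values mean degradation and positive values mean stabilisation of the target.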", "values": [
      {"binder": "B1", "median log2 fold change": 0.258},
      {"binder": "B2", "median log2 fold change": 0.127},
      {"binder": "B3", "median log2 fold change": -0.515},
      {"binder": "B4", "median log2 fold change": 0.409},
      {"binder": "B5", "median log2 fold change": -0.778},
      {"binder": "B6", "median log2 fold change": -0.0638},
      {"binder": "B7", "median log2 fold change": 0.0471},
      {"binder": "B8", "median log2 fold change": -0.101}
    ]}
  ]
}
